# Assay results: PMC5540273 (PLoS ONE, 2017)
# Where “and” joins values, the source holds several entries; their conditions need not be identical. Equal values may be shown once. Read-outs that look alike come from different tables or passages of the source.
# Key:
# TTK = conditions: concentration: 1 μM, replicates: in singlicate; n = 1
# TXK = conditions: n = 1
# [1] = tested on: TYK2(JH1domain-catalytic); conditions: n = 1
# [2] = tested on: TYK2(JH2domain-pseudokinase); conditions: n = 1
# TYRO3 = conditions: n = 1
# ULK1 = conditions: concentration: 1 μM, replicates: in singlicate; n = 1
# ULK2 = conditions: n = 1
# ULK3 = conditions: n = 1
# VEGFR2 = tested on: T1, VEGFR2; conditions: n = 1
# T1 construct: gene KDR
# VPS34 = tested on: T2, VPS34; conditions: n = 1
# T2 construct: gene PIK3C3
# VRK2 = conditions: concentration: 1 μM, replicates: in singlicate; n = 1
# WEE1 = conditions: n = 1
# WEE2 = conditions: n = 1
# WNK1 = conditions: n = 1
# WNK2 = conditions: n = 1
# WNK3 = conditions: n = 1
# WNK4 = conditions: n = 1
# YANK1 = tested on: T3, YANK1; conditions: n = 1
# T3 construct: gene STK32A
# YANK2 = tested on: T4, YANK2; conditions: n = 1
# T4 construct: gene STK32B
# YANK3 = tested on: T5, YANK3; conditions: n = 1
# T5 construct: gene STK32C
# [3] = concentration: 1 μM, replicates: in singlicate
# [4] = concentration: 1 μM,replicates: in singlicate, 1 µM
# 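Note: KINOMEscan kinase panel screen.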
smiles,measurement,setting,value
Cc1ccc(-c2cc(-c3c[nH]nc3-c3ccccn3)ccn2)cc1 [GW684088],%Inh,TTK,0%
same,%Inh,TXK; [3],0%
same,%Inh,[1]; [3],18%
same,%Inh,[2]; [3],22%
same,%Inh,TYRO3; [3],0%
same,%Inh,ULK1,0%
same,%Inh,ULK2; [3],0%
same,%Inh,ULK3; [3],3%
same,%Inh,VEGFR2; [3],22%
same,%Inh,VPS34; [3],0%
same,%Inh,VRK2,45%
same,%Inh,WEE1; [3],1%
same,%Inh,WEE2; [3],0%
same,%Inh,WNK1; [3],6%
same,%Inh,WNK2; [3],19%
same,%Inh,WNK3; [3],53%
same,%Inh,WNK4; [3],89%
same,%Inh,YANK1; [3],0%
same,%Inh,YANK2; [3],0%
same,%Inh,YANK3; [3],0%
Cc1cccc(-c2nc(Nc3ccc4[nH]ncc4c3)c3ccccc3n2)n1 [GW857175],%Inh,TTK,3%
same,%Inh,TXK; [3],0%
same,%Inh,[1]; [3],11%
same,%Inh,[2]; [3],36%
same,%Inh,TYRO3; [3],0%
same,%Inh,ULK1,12%
same,%Inh,ULK2; [3],8%
same,%Inh,ULK3; [3],18%
same,%Inh,VEGFR2; [3],23%
same,%Inh,VPS34; [3],0%
same,%Inh,VRK2,0%
same,%Inh,WEE1; [3],4%
same,%Inh,WEE2; [3],0%
same,%Inh,WNK1; [3],0%
same,%Inh,WNK2; [3],51%
same,%Inh,WNK3; [3],40%
same,%Inh,WNK4; [3],50%
same,%Inh,YANK1; [3],17%
same,%Inh,YANK2; [3],0%
same,%Inh,YANK3; [3],59%
CC1=C(C(=O)Nc2cc3cn[nH]c3cc2F)C(c2ccc(C(F)(F)F)cc2)CC(=O)N1 (centres unmarked) [GSK429286],%Inh,TTK,25%
same,%Inh,TXK; [3],21%
same,%Inh,[1]; [3],14%
same,%Inh,[2]; [3],3%
same,%Inh,TYRO3; [3],12%
same,%Inh,ULK1,0%
same,%Inh,ULK2; [3],0%
same,%Inh,ULK3; [3],34%
same,%Inh,VEGFR2; [3],0%
same,%Inh,VPS34; [3],0%
same,%Inh,VRK2,0%
same,%Inh,WEE1; [3],12%
same,%Inh,WEE2; [3],20%
same,%Inh,WNK1; [3],20%
same,%Inh,WNK2; [3],61%
same,%Inh,WNK3; [3],3%
same,%Inh,WNK4; [3],0%
same,%Inh,YANK1; [3],8%
same,%Inh,YANK2; [3],0%
same,%Inh,YANK3; [3],24%
CSc1nn2c(=O)cc(N3CCOCC3)nc2n1Cc1cccc(C(F)(F)F)c1C [GSK2363608],%Inh,TTK,0%
same,%Inh,TXK; [4],10% and 0%
same,%Inh,[1]; [4],51% and 72%
same,%Inh,[2]; [4],16% and 8%
same,%Inh,TYRO3; [4],0% and 18%
same,%Inh,ULK1,15%
same,%Inh,ULK2; [4],5% and 0%
same,%Inh,ULK3; [4],15% and 0%
same,%Inh,VEGFR2; [4],8% and 0%
same,%Inh,VPS34; [4],94.7% and 96.7%
same,%Inh,VRK2,0%
same,%Inh,WEE1; [4],15% and 11%
same,%Inh,WEE2; [4],9% and 10%
same,%Inh,WNK1; [4],13% and 7%
same,%Inh,WNK2; [4],14% and 22%
same,%Inh,WNK3; [4],24% and 10%
same,%Inh,WNK4; [4],1% and 4%
same,%Inh,YANK1; [4],0% and 3%
same,%Inh,YANK2; [4],8% and 0%
same,%Inh,YANK3; [4],0% and 68%
Cc1nnc(-c2ccc3occ(-c4ccc(S(C)=O)cc4)c3c2)[nH]1 (centres unmarked),%Inh,TTK,8%
same,%Inh,TXK; [3],0%
same,%Inh,[1]; [3],8%
same,%Inh,[2]; [3],59%
same,%Inh,TYRO3; [3],0%
same,%Inh,ULK1,4%
same,%Inh,ULK2; [3],23%
same,%Inh,ULK3; [3],14%
same,%Inh,VEGFR2; [3],1%
same,%Inh,VPS34; [3],88%
same,%Inh,VRK2,0%
same,%Inh,WEE1; [3],0%
same,%Inh,WEE2; [3],32%
same,%Inh,WNK1; [3],0%
same,%Inh,WNK2; [3],19%
same,%Inh,WNK3; [3],0%
same,%Inh,WNK4; [3],0%
same,%Inh,YANK1; [3],0%
same,%Inh,YANK2; [3],0%
same,%Inh,YANK3; [3],0%
O=c1cc(N2CCOCC2)nc2n(Cc3cccc(Cl)c3Cl)ccn12 [GSK2286295],%Inh,TTK,0%
same,%Inh,TXK; [3],19%
same,%Inh,[1]; [3],4%
same,%Inh,[2]; [3],0%
same,%Inh,TYRO3; [3],0%
same,%Inh,ULK1,12%
same,%Inh,ULK2; [3],0%
same,%Inh,ULK3; [3],0%
same,%Inh,VEGFR2; [3],0%
same,%Inh,VPS34; [3],97%
same,%Inh,VRK2,0%
same,%Inh,WEE1; [3],3%
same,%Inh,WEE2; [3],0%
same,%Inh,WNK1; [3],0%
same,%Inh,WNK2; [3],0%
same,%Inh,WNK3; [3],0%
same,%Inh,WNK4; [3],0%
same,%Inh,YANK1; [3],16%
same,%Inh,YANK2; [3],2%
same,%Inh,YANK3; [3],0%
COc1cccc(NC(=O)NC2CCN(c3ccnc(Nc4ccc(F)cc4)n3)C2)c1 (centres unmarked) [GSK1379721],%Inh,TTK,9%
same,%Inh,TXK; [3],41%
same,%Inh,[1]; [3],26%
same,%Inh,[2]; [3],52%
same,%Inh,TYRO3; [3],0%
same,%Inh,ULK1,13%
same,%Inh,ULK2; [3],0%
same,%Inh,ULK3; [3],9%
same,%Inh,VEGFR2; [3],10%
same,%Inh,VPS34; [3],7%
same,%Inh,VRK2,0%
same,%Inh,WEE1; [3],6%
same,%Inh,WEE2; [3],0%
same,%Inh,WNK1; [3],5%
same,%Inh,WNK2; [3],8%
same,%Inh,WNK3; [3],33%
same,%Inh,WNK4; [3],2%
same,%Inh,YANK1; [3],0%
same,%Inh,YANK2; [3],0%
same,%Inh,YANK3; [3],0%
